Some of the results follow. Calls of active or inactive are those of the source.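 How the source made its calls, unless noted: active means mean inhibition over 43.08%, the solvent-only control mean plus 3 SD; inactive means the rest.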
Key:
[1] = target: Nuclear receptor coactivator 3 (Homo sapiens) (UniProt Q9Y6Q9); experiment: SRC3 coactivator transcriptional activity inhibitors, confirmation, cell-based, luminescence, quadruplicate (AID 588792); settings: HEK293 GAL4-SRC3 luciferase reporter, at 3.6 µM, active compounds read high;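 further: 0% = DMSO treated cells and 100% = gossypol at 36 µM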
Chain of Nuclear receptor coactivator 3 (Homo sapiens) (Q9Y6Q9 whole entry, looked up, the tested form may be a part): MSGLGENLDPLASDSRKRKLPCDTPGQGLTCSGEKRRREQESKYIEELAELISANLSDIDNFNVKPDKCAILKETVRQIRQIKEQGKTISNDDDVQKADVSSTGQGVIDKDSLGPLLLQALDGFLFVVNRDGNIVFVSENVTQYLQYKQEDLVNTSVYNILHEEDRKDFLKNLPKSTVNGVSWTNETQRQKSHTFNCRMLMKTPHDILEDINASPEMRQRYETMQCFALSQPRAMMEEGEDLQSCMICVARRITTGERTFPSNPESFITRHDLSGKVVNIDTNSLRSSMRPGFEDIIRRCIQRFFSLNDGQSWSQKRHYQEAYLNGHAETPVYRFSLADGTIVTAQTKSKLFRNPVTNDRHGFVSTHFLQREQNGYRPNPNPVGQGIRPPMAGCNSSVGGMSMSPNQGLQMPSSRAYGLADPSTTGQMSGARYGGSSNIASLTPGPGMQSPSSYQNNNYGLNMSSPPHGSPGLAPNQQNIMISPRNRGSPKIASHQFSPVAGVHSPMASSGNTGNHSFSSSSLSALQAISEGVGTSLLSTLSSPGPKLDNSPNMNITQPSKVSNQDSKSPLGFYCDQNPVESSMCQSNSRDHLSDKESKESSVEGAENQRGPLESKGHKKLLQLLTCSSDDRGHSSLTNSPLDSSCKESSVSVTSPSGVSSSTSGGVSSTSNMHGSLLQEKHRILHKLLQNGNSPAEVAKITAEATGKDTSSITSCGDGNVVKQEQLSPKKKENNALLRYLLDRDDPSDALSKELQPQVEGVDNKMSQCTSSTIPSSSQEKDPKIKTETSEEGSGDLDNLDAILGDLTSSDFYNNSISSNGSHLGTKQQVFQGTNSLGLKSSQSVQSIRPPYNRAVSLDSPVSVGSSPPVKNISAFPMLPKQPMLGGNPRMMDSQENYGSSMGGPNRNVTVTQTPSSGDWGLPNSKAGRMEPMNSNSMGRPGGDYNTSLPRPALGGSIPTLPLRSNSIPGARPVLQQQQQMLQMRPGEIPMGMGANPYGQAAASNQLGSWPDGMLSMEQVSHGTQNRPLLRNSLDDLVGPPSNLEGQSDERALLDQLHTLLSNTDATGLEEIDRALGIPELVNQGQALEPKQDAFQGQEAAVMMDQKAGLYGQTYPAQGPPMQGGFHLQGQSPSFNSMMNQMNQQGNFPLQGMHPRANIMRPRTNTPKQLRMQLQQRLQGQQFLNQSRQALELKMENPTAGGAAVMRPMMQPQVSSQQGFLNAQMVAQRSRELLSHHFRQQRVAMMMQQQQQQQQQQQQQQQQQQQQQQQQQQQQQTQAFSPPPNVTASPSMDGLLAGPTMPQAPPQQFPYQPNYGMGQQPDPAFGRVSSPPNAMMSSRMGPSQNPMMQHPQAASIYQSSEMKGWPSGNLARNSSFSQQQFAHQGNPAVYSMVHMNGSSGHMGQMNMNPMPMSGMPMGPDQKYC

[2] = tested on: transactivating tegument protein VP16 (Human herpesvirus 1), Gal4-VP16 luciferase reporter; experiment: VP16 transactivation inhibitors, counter-screen for SRC3 inhibitor project, cell-based, luminescence, high throughput (AID 588794; in the data active means inhibition above about 30%); settings: mammalian cells, VP16-driven luciferase reporter luminescence; at 3.6 µM; active compounds read high
[3] = target: Nuclear receptor coactivator 1 (Homo sapiens) (UniProt Q15788); experiment: SRC1 coactivator transcriptional activity inhibitors, confirmation, cell-based, luminescence, quadruplicate (AID 588820;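 active means mean inhibition above 46.68%, the untreated control wells mean plus 3 SD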;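 further: 0% = DMSO wells and 100% = gossypol 36 µM treated wells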); settings: HEK293 GAL4-SRC1 luciferase reporter, at 3.6 µM, active compounds read high
Chain of Nuclear receptor coactivator 1 (Homo sapiens) (Q15788 whole entry, looked up, the tested form may be a part): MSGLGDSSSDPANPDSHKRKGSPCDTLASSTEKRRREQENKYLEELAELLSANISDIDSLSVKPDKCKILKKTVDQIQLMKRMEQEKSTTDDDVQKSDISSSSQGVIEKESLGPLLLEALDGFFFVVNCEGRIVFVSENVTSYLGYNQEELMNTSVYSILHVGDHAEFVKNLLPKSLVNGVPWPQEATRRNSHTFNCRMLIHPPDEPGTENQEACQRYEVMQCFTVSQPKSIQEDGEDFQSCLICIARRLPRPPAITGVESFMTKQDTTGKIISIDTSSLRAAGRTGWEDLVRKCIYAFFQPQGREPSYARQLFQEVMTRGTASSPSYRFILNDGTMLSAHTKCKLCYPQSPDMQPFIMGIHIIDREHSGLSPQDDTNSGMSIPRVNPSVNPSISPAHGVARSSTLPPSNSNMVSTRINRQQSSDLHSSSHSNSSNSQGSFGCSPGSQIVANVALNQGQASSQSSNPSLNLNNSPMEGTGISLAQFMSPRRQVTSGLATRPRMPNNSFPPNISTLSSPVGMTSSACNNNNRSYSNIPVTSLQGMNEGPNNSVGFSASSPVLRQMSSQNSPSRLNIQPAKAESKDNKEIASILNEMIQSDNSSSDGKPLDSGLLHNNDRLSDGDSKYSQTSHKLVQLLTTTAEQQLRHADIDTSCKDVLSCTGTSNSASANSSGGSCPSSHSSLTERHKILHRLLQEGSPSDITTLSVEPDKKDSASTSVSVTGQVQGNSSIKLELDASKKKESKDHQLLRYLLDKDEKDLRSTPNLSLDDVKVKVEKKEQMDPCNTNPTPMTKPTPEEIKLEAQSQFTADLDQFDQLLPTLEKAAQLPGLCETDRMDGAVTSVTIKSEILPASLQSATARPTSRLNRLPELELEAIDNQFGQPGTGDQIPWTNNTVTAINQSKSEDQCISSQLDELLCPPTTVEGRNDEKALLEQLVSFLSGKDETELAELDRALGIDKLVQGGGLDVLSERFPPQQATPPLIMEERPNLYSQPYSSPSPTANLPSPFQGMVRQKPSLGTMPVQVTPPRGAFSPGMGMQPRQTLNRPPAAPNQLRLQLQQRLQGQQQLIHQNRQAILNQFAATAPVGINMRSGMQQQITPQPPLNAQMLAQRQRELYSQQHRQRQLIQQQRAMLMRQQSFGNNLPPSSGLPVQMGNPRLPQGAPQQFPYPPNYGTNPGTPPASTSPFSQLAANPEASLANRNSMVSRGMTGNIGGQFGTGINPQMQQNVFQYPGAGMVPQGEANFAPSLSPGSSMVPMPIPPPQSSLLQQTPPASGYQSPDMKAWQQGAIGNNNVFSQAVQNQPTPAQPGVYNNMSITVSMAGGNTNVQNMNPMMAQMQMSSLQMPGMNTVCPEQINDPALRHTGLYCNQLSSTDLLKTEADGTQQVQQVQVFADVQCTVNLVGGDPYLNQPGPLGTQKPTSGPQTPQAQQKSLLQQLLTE

[4] = VP16 transactivation inhibitors, counter-screen for SRC1 inhibitor project, cell-based, luminescence, high throughput (AID 588824; in the data active means inhibition above about 25%); settings: cell-based VP16 transactivation luciferase luminescence; at 3.6 µM; active compounds read high
[5] = StAR promoter reporter inhibitors, counter-screen for LRH-1 inverse agonist project, cell-based, luminescence, high throughput (AID 651611; in the data active means inhibition above about 28%); settings: StAR promoter luciferase reporter counterscreen, at 3.6 µM, active compounds read high
[6] = target: Nuclear receptor subfamily 5 group A member 2 (Homo sapiens) (UniProt O00482); experiment: LRH-1 (NR5A2) inverse agonists, retest, confirmation, cell-based, luminescence (AID 651613; in the data active means inhibition above about 42%;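 further: HEK293T cells co-transfected with LRH-1 and StAR promoter luciferase reporter; 0% = vehicle wells and 100% = parental cells lacking receptor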); settings: cell-based LRH-1 luciferase reporter, inverse agonism; at 3.6 µM; active compounds read high
[7] = target: Steroidogenic factor 1 (Homo sapiens) (UniProt Q13285); experiment: SF1 (NR5A1) inverse agonists, counter-screen for LRH-1 inverse agonist project, cell-based, luminescence, high throughput (AID 651614; in the data active means inhibition above about 44%;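 further: cells cotransfected with StAR promoter reporter and SF1 expression vector; 0% = vehicle on cells with receptor and 100% = vehicle on cells lacking receptor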); settings: cell-based SF1 luciferase reporter, at 3.6 µM, active compounds read high
Chain of Steroidogenic factor 1 (Homo sapiens) (Q13285 whole entry, looked up, the tested form may be a part): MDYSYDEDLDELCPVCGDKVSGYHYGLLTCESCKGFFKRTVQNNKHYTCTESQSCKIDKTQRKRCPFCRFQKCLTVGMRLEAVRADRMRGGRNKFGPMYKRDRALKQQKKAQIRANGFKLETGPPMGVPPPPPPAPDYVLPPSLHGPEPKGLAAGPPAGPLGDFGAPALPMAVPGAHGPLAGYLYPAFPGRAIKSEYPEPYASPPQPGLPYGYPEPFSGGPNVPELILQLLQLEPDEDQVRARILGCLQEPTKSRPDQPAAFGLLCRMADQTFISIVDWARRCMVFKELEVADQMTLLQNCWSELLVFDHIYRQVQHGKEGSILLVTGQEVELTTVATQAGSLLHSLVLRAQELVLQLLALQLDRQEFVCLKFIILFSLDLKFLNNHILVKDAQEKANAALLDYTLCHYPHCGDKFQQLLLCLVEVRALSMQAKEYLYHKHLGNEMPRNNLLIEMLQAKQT

[8] = VP16 transactivation reporter inhibitors, counter-screen for LRH-1 inverse agonist project, cell-based, luminescence, high throughput (AID 651615; in the data active means inhibition above about 33%); settings: Gal4-VP16 luciferase reporter cells, at 3.6 µM, active compounds read high
[9] = Gal4-VP16 luciferase reporter inhibitors, counter-screen for COUP-TFII antagonist project, cell-based, luminescence, HEK293 (AID 687007; in the data active means inhibition above about 13%); settings: at 8.5 µM, active compounds read high
[10] = target: COUP transcription factor 2 (Homo sapiens) (UniProt P24468); experiment: NR2F2 transcriptional activity inhibitors, confirmation, cell-based, luciferase reporter, HEK293, triplicate (AID 687008;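 active means mean inhibition over three repeats above a set limit taken from the earlier primary screen, cut at about 38% in these data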;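 further: 100% = cells given the luciferase reporter alone without the COUP-TF2 vector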); settings: HEK293 NGFI-A luciferase reporter, luminescence; at 8.5 µM; active compounds read high
[11] = tested on: transactivating tegument protein VP16 (Human herpesvirus 1); experiment: VP16 transactivation reporter inhibitors, counter-screen for SRC2 inhibitor project, cell-based, luminescence, single concentration (AID 652007; in the data active means inhibition above about 36%); settings: cell-based VP16 transactivation luciferase reporter, at 8.9 µM, active compounds read high
[12] = target: Nuclear receptor coactivator 2 (Homo sapiens) (UniProt Q15596); experiment: SRC2 coactivator transcriptional activity inhibitors, confirmation, cell-based, luminescence, HEK293, triplicate (AID 652008;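 active means mean inhibition above 46.5%, the solvent-only control mean plus 3 SD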;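 further: 0% = DMSO-treated cells and 100% = Gossypol at 36 µM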); settings: HEK293 GAL4-SRC2 luciferase reporter, at 8.9 µM, active compounds read high
Chain of Nuclear receptor coactivator 2 (Homo sapiens) (Q15596 whole entry, looked up, the tested form may be a part): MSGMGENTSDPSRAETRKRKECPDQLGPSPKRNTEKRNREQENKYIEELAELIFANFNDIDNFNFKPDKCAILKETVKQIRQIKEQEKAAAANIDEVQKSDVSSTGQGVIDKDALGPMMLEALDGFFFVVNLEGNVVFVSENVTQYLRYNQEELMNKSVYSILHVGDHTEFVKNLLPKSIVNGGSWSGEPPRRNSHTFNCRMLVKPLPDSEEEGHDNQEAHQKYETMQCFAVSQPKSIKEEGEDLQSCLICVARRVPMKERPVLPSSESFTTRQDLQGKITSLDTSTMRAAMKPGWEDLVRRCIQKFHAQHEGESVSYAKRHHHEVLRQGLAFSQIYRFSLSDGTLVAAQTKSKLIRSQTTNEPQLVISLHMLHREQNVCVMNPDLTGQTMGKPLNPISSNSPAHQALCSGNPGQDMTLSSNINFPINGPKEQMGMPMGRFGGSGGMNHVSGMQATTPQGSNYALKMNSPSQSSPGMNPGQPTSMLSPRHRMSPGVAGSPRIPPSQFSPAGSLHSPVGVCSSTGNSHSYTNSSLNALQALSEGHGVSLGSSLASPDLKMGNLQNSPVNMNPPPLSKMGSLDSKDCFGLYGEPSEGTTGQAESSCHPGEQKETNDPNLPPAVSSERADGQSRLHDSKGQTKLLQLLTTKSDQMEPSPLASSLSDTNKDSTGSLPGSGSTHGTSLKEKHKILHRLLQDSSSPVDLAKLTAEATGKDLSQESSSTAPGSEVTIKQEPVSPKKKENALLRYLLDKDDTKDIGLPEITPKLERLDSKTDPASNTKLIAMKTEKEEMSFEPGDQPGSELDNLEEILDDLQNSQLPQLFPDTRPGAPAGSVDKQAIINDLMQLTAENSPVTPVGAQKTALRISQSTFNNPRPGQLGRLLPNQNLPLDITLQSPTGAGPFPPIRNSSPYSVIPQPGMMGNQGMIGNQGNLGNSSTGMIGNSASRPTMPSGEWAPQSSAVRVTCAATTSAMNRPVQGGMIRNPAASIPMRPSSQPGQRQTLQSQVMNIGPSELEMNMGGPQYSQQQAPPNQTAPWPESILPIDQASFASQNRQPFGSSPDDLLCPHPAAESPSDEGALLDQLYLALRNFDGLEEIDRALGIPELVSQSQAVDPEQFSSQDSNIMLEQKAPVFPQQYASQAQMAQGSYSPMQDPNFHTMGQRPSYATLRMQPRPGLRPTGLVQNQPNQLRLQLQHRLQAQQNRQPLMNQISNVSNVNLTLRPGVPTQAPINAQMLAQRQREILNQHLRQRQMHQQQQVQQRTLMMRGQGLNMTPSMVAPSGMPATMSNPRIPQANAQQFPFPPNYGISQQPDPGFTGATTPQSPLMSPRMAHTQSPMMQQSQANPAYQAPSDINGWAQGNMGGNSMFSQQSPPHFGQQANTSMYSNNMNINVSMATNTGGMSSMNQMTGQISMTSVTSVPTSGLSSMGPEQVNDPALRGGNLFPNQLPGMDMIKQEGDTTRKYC

[13] = growth loss of phage-infected RecBCD+ E. coli, confirmation, RecBCD inhibitor project, absorbance, E. coli V66, T4 gene 2 phage (AID 651982;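 active means mean inhibition over triplicates exceeding the hit threshold derived in the original primary screen, cut at about 11% in these data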); settings: E. coli V66 + T4 2- phage, growth OD; at 11.9 µM; active compounds read high
[14] = E. coli viability inhibition, counter-screen for RecBCD inhibitor project, absorbance, high throughput (AID 651983; in the data active means inhibition above about 20%;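 further: E. coli strain V66 grown with compound alone and no phage infection; 0% = bacteria with DMSO vehicle only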); settings: absorbance (OD) growth, at 11.9 µM, active compounds read high
[15] = growth loss of phage-infected AddAB-carrying E. coli, confirmation, counter-screen for RecBCD inhibitor project, absorbance, E. coli V3065, T4 phage (AID 651984;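 active means mean inhibition above the solvent-only control wells' mean plus 3 SD, cut at about 22% in these data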;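 further: higher means less bacterial growth from phage killing when AddAB is blocked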); settings: E. coli expressing H. pylori AddAB + T4 phage, OD growth; at 11.9 µM; active compounds read high; gene 2 mutant T4, recBCD-deleted host

Measured: inhibition

CC1(C)CC(N2CCN(C(c3ccccc3)c3ccccc3)CC2)=CC(=[N+]2CCCCC2)C1
active: [1] 91% | [2] 87.8% | [3] 69.5% | [4] 87.8% | [5] 80.6% | [6] 110% | [7] 94.8% | [8] 94.7% | [9] 24.1% | [10] 86.3%

O=C(/C=C/c1ccccc1)CC(O)(c1ccccc1)C(F)(F)F (configuration not stated)
inactive: [1] 38.5% | [3] 12.9% | [11] 21.8% | [12] 32.7%
active: [2] 31% | [4] 45.9%

C=C1C(=O)[C@]23C[C@H]1CCC2[C@@]1(C)C(C[C@@H]3O)[C@](C)(C(=O)OC)CC[C@@H]1O (some centres not stated)
active: [4] 37.1% | [5] 43.8% | [6] 41.3% | [8] 49.4% | [12] 49.3%
inactive: [1] 40% | [2] 24.9% | [3] -14.1% | [7] 42.4% | [11] 34.8%

O=C(NC1CCCCC1)C(c1cccnc1)N(C(=O)CCl)c1ccc(F)cc1 (configuration not stated)
inactive: [3] 20.8%
active: [1] 78.3% | [2] 65.9% | [4] 65.1% | [11] 64.5% | [12] 64.8%

Cc1cc(C(=O)COc2cccnc2[N+](=O)[O-])c(C)n1-c1ccccc1
active: [12] 68.1%
inactive: [1] -5.17% | [2] -52.9% | [3] -11.3% | [4] -70.8% | [11] -71.7%

Cc1c([N+](=O)[O-])c2ccc(O)cc2n1-c1ccccc1
inactive: [11] 2.8% | [12] 35.8%
active: [1] 53.5% | [2] 31.6% | [3] 55.4% | [4] 30.1%

Nc1nc(=S)c2ncn([C@@H]3O[C@H](CO)[C@@H](O)[C@H]3O)c2[nH]1
active: [1] 67.6% | [4] 29.9% | [6] 77.2% | [7] 48.2%
inactive: [2] 23.3% | [3] 11.8%

CC(C)(C)OC(=O)N1Cc2ccccc2C[C@H]1C(=O)NCC(=O)Nc1ccc2c(c1)OCCO2
inactive: [1] 28.9% | [2] 1.92% | [3] 5.58% | [4] -7.64% | [11] -3.02%
active: [12] 52%

CC(C)(C)c1ccc(C(=O)NCCOc2ccccc2F)cc1
inactive: [1] 10.1% | [2] -2.97% | [3] -61% | [4] -47.6% | [11] -20.4%
active: [12] 47.8%

Cc1ccc(/C=N/NC(=O)C2=NNC(c3ccccc3)(c3ccccc3)C2)c(O)c1
active: [1] 71.4% | [2] 57.5% | [4] 51.8%
inactive: [3] 45.4% | [13] 3.86% | [14] 5.88% | [15] 5.05%

CN1CCN(c2ccc(NC(=O)N3CCc4ccccc43)cc2)CC1
active: [12] 53.1%
inactive: [1] 32.5% | [2] 13.4% | [3] -43.7% | [4] -20.3% | [11] -18.3%

Cc1ccc2nc(-c3ccccc3)cn2c1
inactive: [1] 21.2% | [2] -9.75% | [3] -44.9% | [4] -21.6% | [11] 19.2%
active: [12] 51.8%

CCN(CC)c1ccc(/C=N/NC(=O)c2nnn(-c3nonc3N)c2C(C)C)c(O)c1
active: [1] 77.3% | [2] 72.6% | [3] 68.7% | [4] 65.5%
inactive: [11] -10.2% | [12] 29.9%

C=CCN(CC=C)c1ncnc2[nH]ncc12
active: [1] 71.4% | [2] 50.9% | [3] 53.9% | [4] 45.2%
inactive: [11] -8.17% | [12] 34.4%

CC1(Cc2ccc(F)cc2)C(=O)Nc2ccc(-c3cccnc3)cc21 (configuration not stated)
active: [1] 50.6% | [2] 35.4% | [3] 48.7% | [4] 35.3%
inactive: [11] 10.2% | [12] 36.8%

CN(Cc1nccs1)C(=O)c1cc(COc2cccc3cnccc23)on1
inactive: [1] 27.5% | [3] 19.8% | [11] 16.6%
active: [2] 36.1% | [4] 34.7% | [12] 51.8%

Clc1ccc(CSc2nnc(-c3ccncc3)o2)cc1
inactive: [3] 43.3% | [11] -11.8% | [12] 28.8%
active: [1] 48.3% | [2] 30.9% | [4] 32.8%

COc1ccc(-c2cc(=O)oc3cc(OC(=O)C4CCCCC4)c(Cl)cc23)cc1
active: [1] 59.4% | [2] 38.7% | [3] 56% | [4] 41.2%
inactive: [11] -4.78% | [12] 37.4%

— PubChem BioAssay
